Sm TGR inh – inhibitors of Schistosoma mansoni thioredoxin glutathione reductase; Q962Y6; purified TGR, DTNB reduction, TNB absorbance 405 nm; Potency, µM (top dose mostly 114 µM), without a hit: at the top dose activity change, negative = inhibition, actives largely listed as inhibitors; 3% of 360,000 active; further: potency means the concentration at half of the fitted maximal effect; on the % scale 0 is the no-effect control and ±100 the full control effect; nearly all actives have a fitted effect of over 60% in size
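TGR 20 nM + NADPH 100 uM (dispensed conc.), cpd preinc 15 min RT; start with NADPH (500 uM addition) then DTNB (15 mM addition). Kinetic TNB absorbance, 405 nm filter. Four-parameter Hill fit across titration.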
Cycloheximide cs – counter-screen for Shiga toxin inhibitors: cycloheximide protein synthesis inhibition. AID 2314. 12% of 300,000 active. max response, %. cell reporter, cycloheximide protein synthesis inhibition counterscreen; in the data active means max response mostly above about 13%, no sharp cut-off; inactive means mostly below about 14%; further: read at 38.3 µM for the half of the compounds with a filed dose; 0% is about no effect
NS1 inh – blocks influenza NS1 protein function; Potency, µM (titrated, usually from 46.1 µM), for the others: at the top dose activity, positive = more growth; 0.4% of 270,000 active; AID 2326; calls by dose curve; further: potency means the concentration at half of the fitted maximal effect; actives are rising curves; nearly all actives have a fitted effect of over 50% in size
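A cell-based growth assay was used: compounds that relieve NS1-induced slow growth of budding yeast raise OD600. Assay medium was yeast nitrogen base with ammonium sulphate and -URA supplement, pH 6.0, with 2% galactose.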
Pf growth 48h – P. falciparum growth inhibition at 48 hours (one generation). P. falciparum luciferase growth in erythrocytes, 48 h. Potency, µM (series often up to 28.7 µM), without a hit: top-dose activity change, negative = inhibition, usual class: inhibitors. 5.9% of 310,000 active; further: potency means the concentration at half of the fitted maximal effect; on the % scale 0 is the no-effect control and ±100 the full control effect
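Firefly luciferase activity from engineered P. falciparum reports growth; inhibitors lower the luminescent signal. Cultures contained 2% hematocrit erythrocytes at 0.1% final parasitemia.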
Shiga toxin inh – inhibitors of Shiga toxin in Vero cells | Vero cells, Shiga toxin protein synthesis inhibition reporter | inhibition, % at 38.7 µM | 9.2% of 290,000 active | AID 2315; in the data active means inhibition mostly above about 28%, no sharp cut-off; inactive means mostly below about 43%; further: 0% is about no effect
Pf growth 96h – P. falciparum growth inhibition at 96 hours; Potency, µM (top dose mostly 28.7 µM), for inactives: at the top dose activity change, negative = inhibition, hits mostly inhibitors; 6.9% of 320,000 active; P. falciparum luciferase reporter growth, 96 h; further: potency means the concentration at half of the fitted maximal effect; on the % scale 0 is the no-effect control and ±100 the full control effect
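96 h incubation, 37 C, 5% CO2, of luciferase-reporter P. falciparum-infected RBCs (2% hematocrit, 0.05% parasitemia final) with test compounds; endpoint luminescence.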
* marks the source's active call; other numbers are inactive results; [ ] = remark or other dose. Compounds with a hit are over-represented: about 21% of the library has one in this group of screens. Unless noted, the call rests on the fitted dose curve; in most records, active means well fitted curve in the direction sought with a large enough effect; inconclusive means small, poorly fitted or top-dose-only effect, or another doubt; inactive means no such curve, though single readings can be large; an effect the other way counts as inactive or inconclusive.

For OCCNc1ncnc2c1sc1nc(N3CCOCC3)c3c(c12)CCC3 the results were Sm TGR inh -0.9%, Cycloheximide cs 8.1, Pf growth 48h inconclusive, Shiga toxin inh -5.1 and Pf growth 96h 20.3%.
For COc1ccc2c(c1)c(=O)c(C(=O)c1ccc(C)c(C)c1)cn2CC(=O)Nc1ccc2c(c1)OCCO2 the results were Sm TGR inh 6.7%.
For CCC(Sc1nc2ccccc2c2nc(CCc3c(C)n[nH]c3C)nn12)C(=O)Nc1ccccc1F (centres undefined) the results were Sm TGR inh -2.9%.
`CN(C)CCCNC(=O)c1ccc(-c2cc(O)c3ncccc3c2)cc1` gave Sm TGR inh -3.7%, Pf growth 48h 10.4µM* and Pf growth 96h 6.57µM*.
CC(C)c1ccc(N(C(=O)c2csnn2)C(C(=O)NC(C)(C)C)c2ccncc2)cc1 (centres undefined) was read as Sm TGR inh -21.2%, Cycloheximide cs 34.7*, NS1 inh -0.9%, Pf growth 48h 43.3%, Shiga toxin inh 33.4 and Pf growth 96h 16.2%.
For CCc1cccc(NC(=O)Cn2nc(C)c3sc4ccccc4c3c2=O)c1 the results were Sm TGR inh -0.1%.
For COc1cc(/C=C/c2noc(-c3ccccc3O)n2)cc(OC)c1OC the results were Sm TGR inh -5.0%, Cycloheximide cs 18.1, NS1 inh -5.4%, Pf growth 48h 73.6%, Shiga toxin inh 25.8 and Pf growth 96h 96.0%.
For CC(C)(C)C(=O)NC1CC(=O)N(c2ccc3c(c2)OCCO3)C1 (centres undefined) the results were Sm TGR inh -6.8%.
O=C(O)CCC(=O)Nc1ccccc1C(=O)Nc1ccccc1 was read as Sm TGR inh -3.9%, Cycloheximide cs 3.8, NS1 inh -0.9%, Pf growth 48h 1.3% and Shiga toxin inh 21.3.
Cc1ccccc1OCC(=O)N1N=C(C(F)(F)F)CC1(O)C(C)(C)C (centres undefined) was read as Sm TGR inh inconclusive, Cycloheximide cs -2.3, NS1 inh -24.7%, Pf growth 48h 10.4µM*, Shiga toxin inh -5.7 and Pf growth 96h inconclusive.
Screening C/C(=N\NC(=O)c1cccc([N+](=O)[O-])c1)c1cccc(NC(=O)C2CC2)c1 returned Sm TGR inh 10.6%, Cycloheximide cs 16.7*, NS1 inh -0.1%, Pf growth 48h -2.3%, Shiga toxin inh 14.0 and Pf growth 96h 16.0%.
For COc1cccc(CNC(=O)C2CCN(S(=O)(=O)N3CCC(C)CC3)CC2)c1 the results were Sm TGR inh 0.1%, Cycloheximide cs -1.6, NS1 inh -8.5%, Pf growth 48h 22.0%, Shiga toxin inh -10.9 and Pf growth 96h 13.1µM*.
Screening O=C(NCCN1CCOCC1)c1ccncc1 returned Sm TGR inh 0.6%, Cycloheximide cs -2.7, NS1 inh -7.1%, Pf growth 48h 10.2%, Shiga toxin inh 14.5 and Pf growth 96h -12.6%.
For CCN1CCN(S(=O)(=O)c2ccc(Cl)c(C(=O)NCc3ccco3)c2)CC1 the results were Sm TGR inh -10.3%, Pf growth 48h -14.5% and Pf growth 96h 10.9%.
COc1cc(NC(=O)C(Cc2ccccc2)NS(=O)(=O)c2cccs2)cc(OC)c1 (centres undefined) was read as Sm TGR inh -0.2%.
`COc1ccc(-c2cc(C(=O)Nc3c(C)nn(Cc4ccccc4)c3C)no2)cc1` gave Sm TGR inh 5.8%, Cycloheximide cs -1.3, NS1 inh -1.1%, Shiga toxin inh -16.1 and Pf growth 96h 4.65µM*.
`Cc1ccc(C(=O)NC2CCCc3ccccc32)o1` (centres undefined) gave Sm TGR inh inconclusive, Cycloheximide cs -0.9, NS1 inh -1.0%, Pf growth 48h -15.6%, Shiga toxin inh -7.2 and Pf growth 96h inconclusive.
For CNS(=O)(=O)c1cccc(C(=O)OCC(=O)N2CC(C)OC(C)C2)c1 (centres undefined) the results were Sm TGR inh 3.3%, Cycloheximide cs 2.2, NS1 inh -10.4%, Pf growth 48h 14.3%, Shiga toxin inh -7.1 and Pf growth 96h 25.3%.
Screening CN(C)S(=O)(=O)c1ccc(Cl)c(-c2nnc3n2CCCCC3)c1 returned Sm TGR inh 5.9%, Cycloheximide cs -1.2, Pf growth 48h 0.1%, Shiga toxin inh 19.3 and Pf growth 96h -0.6%.
`O=C(Cc1ccccc1)N/N=C/c1cc2c(cc1Cl)OCO2` gave Sm TGR inh -10.2%, Cycloheximide cs 35.0*, NS1 inh -0.8%, Pf growth 48h 52.4%, Shiga toxin inh 84.7* and Pf growth 96h 81.3%.
`Cc1cc(C)c(C)c(OCC(=O)N2CCOCC2)c1` gave Sm TGR inh -10.9%, Cycloheximide cs -7.9, NS1 inh 5.7%, Shiga toxin inh 3.0 and Pf growth 96h 13.1µM*.
Cc1ccc(-n2nc3c(=O)n(CCCC(=O)NCc4ccco4)nc(C)c3c2C)cc1 was read as Sm TGR inh -1.2%, Cycloheximide cs 6.1, NS1 inh -12.2%, Pf growth 48h 11.7µM*, Shiga toxin inh 1.5 and Pf growth 96h inconclusive.
`CCOC(=O)N1CCC(NS(=O)(=O)c2ccc(C#N)cc2)CC1` gave Sm TGR inh -1.8%, Cycloheximide cs -1.6, NS1 inh 0.9%, Pf growth 48h inconclusive, Shiga toxin inh 3.2 and Pf growth 96h 13.7%.
O=C(NNC(=O)c1ccccc1Br)c1ccncc1 was read as Sm TGR inh 18.3%, Cycloheximide cs -4.0, NS1 inh -6.1%, Pf growth 48h 24.1%, Shiga toxin inh -7.1 and Pf growth 96h 10.4µM*.
Cc1ccc(C2N(C)c3ccccc3-c3nc4ccccc4n32)o1 (centres undefined) was read as Sm TGR inh -14.6%, Cycloheximide cs -3.0, NS1 inh -67.3%, Shiga toxin inh -4.7 and Pf growth 96h 3.7µM*.
Cc1ccc(OCCOC(=O)c2cc(S(=O)(=O)N3CCCCC3)ccc2N2CCOCC2)cc1 was read as Sm TGR inh -4.7%, Pf growth 48h inconclusive and Pf growth 96h 13.1µM*.
For Cc1ccc(S(=O)(=O)N(C)Cc2ccc(-c3nnc4n3CCC4)cc2)cc1 the results were Sm TGR inh 7.1%, Cycloheximide cs -4.0, NS1 inh -11.7%, Pf growth 48h 10.4µM*, Shiga toxin inh 21.8 and Pf growth 96h 10.7%.
O=C(Nc1ccccc1NC(=O)c1ccc(F)cc1)c1ccc(F)cc1 was read as Sm TGR inh 3.5%, Cycloheximide cs -4.3, NS1 inh 7.0%, Pf growth 48h -12.3%[0.00184 µM], Shiga toxin inh -3.1 and Pf growth 96h inconclusive.
Cn1cccc1C(=O)NCc1ccc(Cl)cc1 was read as Sm TGR inh -14.9%, Cycloheximide cs 10.5, NS1 inh -10.9%, Pf growth 48h 6.0%, Shiga toxin inh -5.3 and Pf growth 96h 39.5%.
Nc1nc(-c2ccccc2)c(-c2ccccc2)c(-c2nc(N)nc(-c3ccccc3)c2-c2ccccc2)n1 was read as NS1 inh -2.9%.
`O=C(Nc1ccncc1)C1CCN(S(=O)(=O)c2ccc(Cl)cc2)CC1` gave Sm TGR inh 7.0%, Pf growth 48h inconclusive and Pf growth 96h inconclusive.

Screens (PubChem BioAssay)
